This is an account of results in PubChem BioAssay (Tox21).

Unmarked numbers belong to inactive results. Records with an inconclusive call do not appear. Activity calls are given as the source filed them. Unless noted, calls come from the whole dose curve; as a rule, active = well fitted curve in the direction sought with a large enough effect in the repeat runs; inconclusive = weak or mixed curves; inactive = no such curve, though single readings can be large; an effect the other way counts as inactive or inconclusive.

The target of experiment [1] is Aromatase (Homo sapiens) (UniProt P11511). Put plainly: qHTS assay to identify aromatase inhibitors (AID 743083; note: nearly all actives have a fitted effect of over 55% in size; note: potency is the fitted concentration of half-maximal effect). (In general: In qHTS, concentration-response curves come from the screen itself.)
Chain of Aromatase (Homo sapiens) (P11511 whole entry, looked up): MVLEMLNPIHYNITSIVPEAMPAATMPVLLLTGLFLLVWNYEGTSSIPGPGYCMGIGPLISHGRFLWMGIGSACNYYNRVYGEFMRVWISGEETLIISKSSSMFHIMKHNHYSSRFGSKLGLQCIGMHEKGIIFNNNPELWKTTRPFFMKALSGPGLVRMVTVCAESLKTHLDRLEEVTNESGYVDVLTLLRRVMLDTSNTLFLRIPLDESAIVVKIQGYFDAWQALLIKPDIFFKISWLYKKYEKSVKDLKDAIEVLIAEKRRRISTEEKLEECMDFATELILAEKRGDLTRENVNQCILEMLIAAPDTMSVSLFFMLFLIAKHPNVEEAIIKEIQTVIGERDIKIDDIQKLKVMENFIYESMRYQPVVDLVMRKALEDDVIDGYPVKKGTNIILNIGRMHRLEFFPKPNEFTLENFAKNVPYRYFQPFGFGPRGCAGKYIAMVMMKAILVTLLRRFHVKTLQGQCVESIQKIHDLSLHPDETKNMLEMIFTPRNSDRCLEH
For experiment [2], the target named is Aryl hydrocarbon receptor (Homo sapiens) (UniProt P35869). The experiment can be described thus: qHTS assay to identify small molecule that activate the aryl hydrocarbon receptor (AhR) signaling pathway (AID 743085).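 Note: HG2L7.5c1 human HepG2 liver cells with stably integrated DRE-driven firefly reporter; series mostly up to about 70 µM; nearly all actives have a fitted effect of over 15% in size.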 In a few lines:
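Cell line HG2L7.5c1 (human hepatoma, 20× DRE-luc). Plated, 5 h 37C, compound/DMSO added, 24 h 37C. CellTiter-Fluor 30 min 37C → fluorescence; then ONE-Glo 30 min RT → luminescence.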

Experiment [3] is described as follows: qHTS assay for small molecules that induce genotoxicity in human embryonic kidney cells expressing luciferase-tagged ATAD5 (AID 651632). Note: nearly all actives have a fitted effect of over 15% in size. In a few lines:
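Reporter cells (HEK293T) express luciferase-tagged ATAD5, a protein that accumulates after DNA damage. Treat 16 hr at 37C/5% CO2, add Amplite, wait 30 min at RT, and read luminescence.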

Experiment [4] in a line: qHTS assay for small molecule agonists of the p53 signaling pathway - cell viability (AID 651633; calls by dose curve;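 note: p53RE-bla HCT reporter cells with a stable beta-lactamase p53 reporter; series mostly up to about 83 µM; nearly all actives have a fitted effect of over 30% in size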). Summed up:
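p53RE-bla cells, seeded at 4,000 per well and rested 5 h at 37 C/5% CO2, received compounds in DMSO for 16 h at 37 C. CellTiter-Glo was then added, and luminescence was read after 30 min at room temperature to gauge cytotoxicity.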

A short description of experiment [5]: qHTS assay for small molecule disruptors of the mitochondrial membrane potential - cell viability (AID 720634; calls by dose curve;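 note: human HepG2 liver cancer cells; series mostly up to about 83 µM; nearly all actives have a fitted effect of over 20% in size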). In a few lines:
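Measuring cytotoxicity alongside mitochondrial potential, the screen quantified ATP by luminescence in HepG2 cells after 1 hr compound incubation and a 30 min room-temperature CellTiter-Glo step.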

Experiment [6] can be described thus: qHTS assay to test for compound auto fluorescence at 535 nm (green) in HepG2 cells (AID 720675).
Experiment [7] in a line: qHTS assay to test for compound auto fluorescence at 590 nm (red) in HEK293 cells (AID 720679). In a few lines: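 Using HEK293 cells at 2,000 per well, the screen added 23 nL of each compound after cell attachment and incubated overnight (37C, 5% CO2). The plate reader then captured red-label fluorescence, Ex/Em 540/590nm.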
Experiment [8] is described as follows: qHTS assay to test for compound auto fluorescence at 460 nm (blue) in HEK293 cell free culture (AID 720681). In a few lines:
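Test compounds were pinned into cell-free culture medium (DMEM with 10% FBS) and fluorescence was read directly at Ex/Em 405/460 nm. Signals were expressed as fluorescence equivalents of triamterene, with DMSO vehicle as control.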

The nature of experiment [9]: qHTS assay to test for compound auto fluorescence at 535 nm (green) in HEK293 cell free culture (AID 720682). Summed up: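 Fluorescein serves as the green reference fluorophore; each compound's intrinsic emission at 535 nm (excitation 485 nm) is reported as an equivalent amount of that dye, measured in serum-containing DMEM without cells.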
Experiment [10] is described as follows: qHTS assay to test for compound auto fluorescence at 590 nm (red) in HepG2 cell free culture (AID 720684). In a few lines:
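Red fluorescence (540 nm excitation, 590 nm emission) was measured after compound transfer into cell-free MEM supplemented with 10% FBS. Values are equivalencies against Rose Bengal sodium.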

Experiment [11] is described as follows: qHTS assay to test for compound auto fluorescence at 460 nm (blue) in HepG2 cell free culture (AID 720685). Summed up:
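Compound (23 nL) or DMSO pinned into cell-free MEM with 10% FBS; blue fluorescence read at 405/460 nm excitation/emission, expressed as auto-fluorescence equivalency to triamterene.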

A short description of experiment [12]: qHTS assay to test for compound auto fluorescence at 535 nm (green) in HepG2 cell free culture (AID 720686).
A short description of experiment [13]: qHTS assay to test for compound auto fluorescence at 460 nm (blue) in HepG2 cells (AID 720687). Summed up: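 Cells (2,000/well in MEM with 10% FBS) attached overnight at 37 C, then were exposed to compound or DMSO for 1 hr at 37 C, 5% CO2. Fluorescence read at Ex/Em 405/460 nm, expressed as triamterene-equivalent signal.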
Experiment [14] can be described thus: qHTS assay to identify small molecule antagonists of the androgen receptor (AR) signaling pathway - cell viability counter screen (AID 743033; note: nearly all actives have a fitted effect of over 45% in size).
The nature of experiment [15]: qHTS assay to identify small molecule antagonists of the androgen receptor (AR) signaling pathway using the MDA cell line - cell viability counter screen (AID 743041; note: nearly all actives have a fitted effect of over 45% in size). Summed up: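 MDA-kb2 AR-luc human breast carcinoma cells (MMTV-luciferase, AR/GR responsive) were treated with compounds plus R1881 agonist for 16 h at 37 °C. Viability was read as CellTiter-Fluor fluorescence in the same wells as the reporter assay.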

The nature of experiment [16]: qHTS assay to identify small molecule antagonists of the estrogen receptor alpha (ER-alpha) signaling pathway - cell viability counter screen (AID 743074; calls by dose curve;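 note: HEK293 cells carrying ER-alpha-UAS-bla reporter stimulated with 17beta-estradiol; nearly all actives have a fitted effect of over 45% in size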).
Experiment [17] is described as follows: qHTS assay to identify small molecule antagonists of the estrogen receptor alpha (ER-alpha) signaling pathway using the BG1 cell line - cell viability counter screen (AID 743081).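 Note: compound given together with 17beta-estradiol as the ER stimulus; series mostly up to about 70 µM; nearly all actives have a fitted effect of over 45% in size.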
Experiment [18] in a line: qHTS assay to identify small molecule phospholipidosis (PLD) inducers (AID 1259344; active = well fitted curve in the direction sought with a large enough effect; an effect the other way counts as inactive or inconclusive). Summed up: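 HepG2 cells on collagen I, attached 4 h at 37 C, were co-treated with compound and LipidTOX Red dye for 24 h at 37 C, then fixed with paraformaldehyde plus Hoechst 33342 and imaged by high-content microscopy for phospholipid accumulation.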
The nature of experiment [19]: qHTS assay to identify aromatase inhibitors - cell viability counter screen (AID 743084).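 Note: cells stimulated with testosterone during compound exposure; nearly all actives have a fitted effect of over 55% in size.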
Experiment [20] has as its target Nuclear receptor subfamily 1 group I member 2 (Rattus norvegicus) (UniProt Q9R1A7). The experiment can be described thus: Rat pregnane X receptor (rPXR) activation by small molecules, qHTS assay (AID 1346983). Note: nearly all actives have a fitted effect of over 20% in size. Particulars: rPXR luciferase reporter cells, One-Glo luminescence, 24 h; max activation: active compounds read high. In a few lines: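 Cell-based rPXR luciferase reporter assay, 2,000 cells per well, rested 5hr at 37 C before compound addition in DMSO, then 24 hr at 37 C. One-Glo reagent was added and luminescence read after 30 min at room temperature.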
% is set by controls: 0 for no effect and ±100 for the full control effect.

Chain of Aryl hydrocarbon receptor (Homo sapiens) (P35869 whole entry, looked up): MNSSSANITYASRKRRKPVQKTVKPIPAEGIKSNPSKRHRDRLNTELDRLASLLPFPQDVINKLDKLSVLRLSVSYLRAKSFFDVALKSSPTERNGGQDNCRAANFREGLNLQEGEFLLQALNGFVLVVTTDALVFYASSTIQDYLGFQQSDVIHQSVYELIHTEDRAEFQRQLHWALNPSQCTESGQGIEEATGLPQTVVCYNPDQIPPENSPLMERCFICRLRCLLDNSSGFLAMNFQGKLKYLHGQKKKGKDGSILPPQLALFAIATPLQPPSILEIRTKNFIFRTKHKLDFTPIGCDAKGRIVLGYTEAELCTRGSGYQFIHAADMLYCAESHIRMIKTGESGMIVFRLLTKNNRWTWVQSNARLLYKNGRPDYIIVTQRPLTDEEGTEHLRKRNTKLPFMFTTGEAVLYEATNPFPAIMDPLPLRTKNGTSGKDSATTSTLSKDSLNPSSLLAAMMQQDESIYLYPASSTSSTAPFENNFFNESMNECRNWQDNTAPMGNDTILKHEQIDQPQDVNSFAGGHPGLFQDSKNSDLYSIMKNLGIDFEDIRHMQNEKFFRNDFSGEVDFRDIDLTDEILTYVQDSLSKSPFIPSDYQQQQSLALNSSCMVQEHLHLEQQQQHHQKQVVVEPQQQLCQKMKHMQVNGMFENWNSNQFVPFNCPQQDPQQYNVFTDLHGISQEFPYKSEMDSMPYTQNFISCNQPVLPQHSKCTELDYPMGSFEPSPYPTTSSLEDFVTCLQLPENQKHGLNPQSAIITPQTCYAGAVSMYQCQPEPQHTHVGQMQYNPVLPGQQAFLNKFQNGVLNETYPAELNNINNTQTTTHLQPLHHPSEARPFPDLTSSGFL
Chain of Nuclear receptor subfamily 1 group I member 2 (Rattus norvegicus) (Q9R1A7 whole entry, looked up): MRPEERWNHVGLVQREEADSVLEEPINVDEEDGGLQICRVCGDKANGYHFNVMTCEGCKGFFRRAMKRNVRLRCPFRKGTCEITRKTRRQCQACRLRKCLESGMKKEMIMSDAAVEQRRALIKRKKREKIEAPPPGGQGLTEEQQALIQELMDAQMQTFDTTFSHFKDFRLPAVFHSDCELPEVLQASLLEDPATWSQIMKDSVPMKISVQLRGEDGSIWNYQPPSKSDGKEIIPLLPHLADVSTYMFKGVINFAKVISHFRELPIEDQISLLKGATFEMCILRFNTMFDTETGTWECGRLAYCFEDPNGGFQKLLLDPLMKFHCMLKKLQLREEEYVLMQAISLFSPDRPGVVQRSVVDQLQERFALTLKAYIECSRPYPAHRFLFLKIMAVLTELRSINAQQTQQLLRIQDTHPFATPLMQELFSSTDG

Turning to `O=C1OC(=O)c2c(Br)c(Br)c(Br)c(Br)c21`, the Potency result in experiment [1] and in experiment [2] was “inactive” in each case.

In the case of `CCCCCCCCCc1ccc(OCCOCCO)cc1`, in experiment [1], the Potency is 21.1 µM (active). In addition, in experiment [2], the Potency entry was “inactive”.

With `O=S(=O)(O)c1cc(O)ccc1O`, the Potency result in experiment [3], in experiment [4], in experiment [5], in experiment [6], in experiment [8] and in experiment [9] was “inactive” each time. Further, the Potency entry in experiment [11], in experiment [12], in experiment [13], in experiment [14], in experiment [15] and in experiment [16] was “inactive” throughout. Besides, the Potency result in experiment [17] and in [18] was “inactive” throughout. The outcome in experiment [7] and in experiment [10] was inactive.

Take `Cc1ccc2ccccc2c1C`: the Potency result in experiment [6], in experiment [8], in experiment [9], in experiment [11], in [12] and in [13] was “inactive” in each case. Moreover, the outcome in experiment [7] and in [10] was inactive.

In the case of `CCCCC[C@@H](O)C1C(=O)OC(C)[C@H](O)/C=C/C=C/C=C/C=C/C=C(\C)C(O)C(O)C(O)C[C@H](O)C[C@H](O)C[C@H](O)C[C@H](O)C[C@@H]1O` (stereo partly specified), the Potency result in experiment [3], in experiment [4], in experiment [5], in experiment [6], in experiment [8] and in experiment [11] was “inactive” throughout. For the same compound, the Potency result in experiment [12], in experiment [13], in experiment [14], in experiment [15], in experiment [16] and in experiment [17] was “inactive” in each case. Moreover, the Potency entry in experiment [1], in experiment [19], in experiment [2] and in experiment [18] was “inactive” in each case. Besides, the compound was called inactive in [7] and in experiment [10]. Also, in [20], the max activation was 0.909%.

With `CNC(=O)OCC[N+](C)(C)C`, the Potency result in experiment [3], in [4], in experiment [5], in experiment [6], in [8] and in [11] was “inactive” each time. Further, the Potency entry in [12], in experiment [13], in experiment [14], in [15], in experiment [16] and in experiment [17] was “inactive” each time. Besides, the Potency entry in experiment [1], in experiment [19], in [2] and in experiment [18] was “inactive” each time. Also, the outcome in experiment [7] and in experiment [10] was inactive. Besides, in experiment [20], the max activation is 0.49%.

Turning to `CCC(=O)O[C@@](Cc1ccccc1)(c1ccccc1)[C@@H](C)CN(C)C`, the Potency result in [3], in experiment [4], in experiment [5], in experiment [6], in [8] and in [9] was “inactive” in each case. Besides, the Potency result in experiment [11], in [12], in experiment [13], in experiment [15], in experiment [16] and in [18] was “inactive” throughout. The result in [7] and in [10] was inactive. Further, in experiment [20], the max activation was 0.731%.

For the compound `CN1[C@H]2CC[C@@H]1[C@@H](C(=O)O)[C@@H](OC(=O)c1ccccc1)C2`, the Potency result in experiment [3], in experiment [4], in experiment [5], in [6], in experiment [8] and in [9] was “inactive” throughout. Besides, the Potency result in experiment [11], in [12], in experiment [13], in [14], in experiment [15] and in experiment [16] was “inactive” throughout. In addition, the Potency result in experiment [17], in [1], in experiment [19], in experiment [2] and in experiment [18] was “inactive” each time. Also, the outcome in [7] and in [10] was inactive. Further, the max activation in experiment [20] is -2.75%.

For the compound `CC(=O)OO`, the Potency result in [3], in experiment [4], in experiment [5], in experiment [6], in [8] and in [9] was “inactive” each time. For the same compound, the Potency result in experiment [11], in experiment [12], in experiment [13], in experiment [14], in [15] and in experiment [16] was “inactive” each time. For the same compound, the Potency entry in [17], in experiment [1], in experiment [19], in experiment [2] and in [18] was “inactive” throughout. Moreover, the call in experiment [7] and in [10] was inactive. Also, the max activation in [20] was -0.773%.
